# Columns and labels:
# Experiment in all cases: DAPPL (digital affinity profiling via proximity ligation, sequencing); 10 mM Tris-HCl pH 7.5, 50 mM NaCl, 1 mM DTT, 4% glycerol, room temperature, 30 min; GST-TFs on glutathione beads, 16-mer random dsDNA library, 0.1% formaldehyde crosslink after washing; high values mean tight binding
# FLI1 = target: T1, FLI1 (Homo sapiens, UniProt Q01543 1-452); settings: protein: recombinant; tags: N-terminal GST; dsDNA, one strand shown
# T1 sequence: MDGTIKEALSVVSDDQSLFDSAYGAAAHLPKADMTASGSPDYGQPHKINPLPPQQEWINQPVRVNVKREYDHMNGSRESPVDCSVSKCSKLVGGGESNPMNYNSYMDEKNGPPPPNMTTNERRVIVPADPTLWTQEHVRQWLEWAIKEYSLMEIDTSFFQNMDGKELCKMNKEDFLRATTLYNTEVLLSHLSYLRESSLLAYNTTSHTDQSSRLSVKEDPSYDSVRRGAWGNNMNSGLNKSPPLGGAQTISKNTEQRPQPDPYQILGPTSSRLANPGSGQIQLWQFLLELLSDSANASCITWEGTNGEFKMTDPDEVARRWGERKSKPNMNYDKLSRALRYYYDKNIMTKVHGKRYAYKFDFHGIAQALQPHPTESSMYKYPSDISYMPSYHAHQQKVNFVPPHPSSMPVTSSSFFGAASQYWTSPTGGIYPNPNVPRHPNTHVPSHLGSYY
# Outline: (§1)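 The binding signal reported is, for every hexamer, its read frequency for a factor over its read frequency for the tag-only sample. Reads came from pools of yeast-expressed, GST-fused human transcription factors on glutathione beads, barcoded with DNA and mixed with that sample, which were incubated with 200 nmole of a random double-stranded 16-mer DNA library in Tris/NaCl/DTT/glycerol buffer at room temperature for 30 min. After washing, the pools were crosslinked with 0.1% formaldehyde, proximity-ligated with BsaI/T4 ligase for 1 h at 37 °C, PCR-amplified and sequenced on an Illumina NextSeq500.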
# ELK1 = target: T2, ELK1 (Homo sapiens, UniProt P19419 1-428); settings: protein: recombinant; tags: N-terminal GST; dsDNA, one strand shown
# T2 sequence: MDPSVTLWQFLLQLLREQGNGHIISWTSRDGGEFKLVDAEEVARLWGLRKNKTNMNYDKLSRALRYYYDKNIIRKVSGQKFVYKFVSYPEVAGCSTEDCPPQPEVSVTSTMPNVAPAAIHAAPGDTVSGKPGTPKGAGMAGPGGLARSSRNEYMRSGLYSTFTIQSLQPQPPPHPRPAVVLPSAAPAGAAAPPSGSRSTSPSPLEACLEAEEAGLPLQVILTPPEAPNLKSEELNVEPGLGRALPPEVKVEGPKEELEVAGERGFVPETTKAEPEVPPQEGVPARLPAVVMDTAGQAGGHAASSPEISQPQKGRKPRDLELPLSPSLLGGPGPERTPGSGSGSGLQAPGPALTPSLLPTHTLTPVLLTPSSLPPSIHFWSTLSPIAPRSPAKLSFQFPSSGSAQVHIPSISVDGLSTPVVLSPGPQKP
# Outline: as §1
# GABPA = target: T3, GABPA (Homo sapiens, UniProt Q06546 1-454); settings: protein: recombinant; tags: N-terminal GST; dsDNA, one strand shown
# T3 sequence: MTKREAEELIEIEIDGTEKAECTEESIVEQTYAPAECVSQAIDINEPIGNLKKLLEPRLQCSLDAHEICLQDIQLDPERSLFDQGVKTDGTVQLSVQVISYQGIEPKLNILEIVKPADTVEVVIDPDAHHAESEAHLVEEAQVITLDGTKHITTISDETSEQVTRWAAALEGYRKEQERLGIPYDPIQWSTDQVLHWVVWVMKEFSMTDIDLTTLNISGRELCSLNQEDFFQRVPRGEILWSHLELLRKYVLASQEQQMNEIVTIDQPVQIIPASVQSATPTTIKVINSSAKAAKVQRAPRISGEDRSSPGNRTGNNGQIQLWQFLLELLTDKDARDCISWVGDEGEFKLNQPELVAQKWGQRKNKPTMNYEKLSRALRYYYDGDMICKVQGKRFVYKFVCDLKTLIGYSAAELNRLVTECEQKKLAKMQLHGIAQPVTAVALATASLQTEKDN
# Outline: as §1
# ERG = target: T4, ERG (Homo sapiens, UniProt P11308 1-479); settings: protein: recombinant; tags: N-terminal GST; dsDNA, one strand shown
# T4 sequence: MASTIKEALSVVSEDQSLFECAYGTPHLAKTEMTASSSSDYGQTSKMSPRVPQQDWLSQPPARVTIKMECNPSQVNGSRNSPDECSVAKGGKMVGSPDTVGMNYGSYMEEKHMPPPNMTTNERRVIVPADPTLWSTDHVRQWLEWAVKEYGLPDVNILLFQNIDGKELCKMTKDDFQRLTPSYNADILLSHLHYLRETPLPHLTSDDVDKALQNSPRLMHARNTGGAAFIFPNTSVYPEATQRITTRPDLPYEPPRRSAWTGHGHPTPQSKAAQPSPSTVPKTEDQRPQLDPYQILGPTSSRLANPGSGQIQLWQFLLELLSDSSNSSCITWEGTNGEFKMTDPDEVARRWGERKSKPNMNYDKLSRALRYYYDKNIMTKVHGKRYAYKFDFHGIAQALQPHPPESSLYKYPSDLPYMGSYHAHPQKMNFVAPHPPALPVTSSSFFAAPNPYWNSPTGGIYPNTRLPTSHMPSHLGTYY
# Outline: as §1
# ELF1 = ELF1 (Homo sapiens, UniProt P32519 1-619); settings: protein: recombinant; tags: N-terminal GST; dsDNA, one strand shown
# Outline: as §1
# EHF = target: T5, EHF (Homo sapiens, UniProt Q9NZC4 1-300); settings: protein: recombinant; tags: N-terminal GST; dsDNA, one strand shown
# T5 sequence: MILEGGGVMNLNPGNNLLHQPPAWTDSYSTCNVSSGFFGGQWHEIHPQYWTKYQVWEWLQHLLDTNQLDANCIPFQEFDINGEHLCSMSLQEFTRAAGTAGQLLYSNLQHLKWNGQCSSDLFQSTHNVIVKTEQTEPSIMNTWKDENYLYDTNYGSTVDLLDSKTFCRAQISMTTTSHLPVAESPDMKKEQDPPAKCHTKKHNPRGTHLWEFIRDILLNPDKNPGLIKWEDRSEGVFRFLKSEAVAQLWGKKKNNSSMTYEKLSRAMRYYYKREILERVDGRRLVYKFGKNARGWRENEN
# Outline: as §1
# SPI1 = SPI1 (Homo sapiens, UniProt P17947 1-270); settings: protein: recombinant; tags: N-terminal GST; dsDNA, one strand shown
# Outline: as §1
# SPIB = SPIB (Homo sapiens, UniProt Q01892 1-262); settings: protein: recombinant; tags: N-terminal GST; dsDNA, one strand shown
# Outline: as §1
# ELK3 = target: T6, ELK3 (Homo sapiens, UniProt P41970 1-407); settings: protein: recombinant; tags: N-terminal GST; dsDNA, one strand shown
# T6 sequence: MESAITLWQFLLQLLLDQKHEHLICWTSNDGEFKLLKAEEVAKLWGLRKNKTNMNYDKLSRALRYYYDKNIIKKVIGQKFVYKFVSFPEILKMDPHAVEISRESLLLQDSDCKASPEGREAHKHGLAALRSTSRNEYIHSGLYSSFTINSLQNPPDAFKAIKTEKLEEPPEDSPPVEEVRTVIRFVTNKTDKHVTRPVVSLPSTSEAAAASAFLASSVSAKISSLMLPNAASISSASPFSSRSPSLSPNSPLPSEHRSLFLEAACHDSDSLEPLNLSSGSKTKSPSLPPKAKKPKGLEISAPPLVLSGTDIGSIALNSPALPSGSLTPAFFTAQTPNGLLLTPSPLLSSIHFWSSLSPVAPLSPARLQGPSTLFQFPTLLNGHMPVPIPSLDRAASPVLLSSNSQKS
# Outline: as §1
# FEV = target: T7, FEV (Homo sapiens, UniProt Q99581 1-238); settings: protein: recombinant; tags: N-terminal GST; dsDNA, one strand shown
# T7 sequence: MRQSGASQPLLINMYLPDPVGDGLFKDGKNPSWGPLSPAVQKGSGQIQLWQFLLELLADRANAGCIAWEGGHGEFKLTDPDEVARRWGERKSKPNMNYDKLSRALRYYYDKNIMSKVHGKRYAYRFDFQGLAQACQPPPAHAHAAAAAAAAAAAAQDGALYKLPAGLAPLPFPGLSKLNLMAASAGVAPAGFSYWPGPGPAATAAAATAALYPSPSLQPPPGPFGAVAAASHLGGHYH
# Outline: as §1
# ETV5 = ETV5 (Homo sapiens, UniProt P41161 1-510); settings: protein: recombinant; tags: N-terminal GST; dsDNA, one strand shown
# Outline: as §1
# HSF1 = HSF1 (Homo sapiens, UniProt Q00613 1-529); settings: protein: recombinant; tags: N-terminal GST; chain copies: 3; dsDNA, one strand shown
# Outline: as §1
# SPIC = target: T8, SPIC (Homo sapiens, UniProt Q8N5J4 1-248); settings: protein: recombinant; tags: N-terminal GST; dsDNA, one strand shown
# T8 sequence: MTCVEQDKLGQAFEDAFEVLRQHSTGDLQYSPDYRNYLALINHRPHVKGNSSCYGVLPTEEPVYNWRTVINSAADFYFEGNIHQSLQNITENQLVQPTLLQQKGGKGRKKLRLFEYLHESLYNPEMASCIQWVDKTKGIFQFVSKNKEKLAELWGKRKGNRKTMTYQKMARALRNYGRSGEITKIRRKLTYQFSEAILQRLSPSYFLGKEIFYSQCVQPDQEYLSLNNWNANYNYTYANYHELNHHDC
# Outline: as §1
# ELF4 = ELF4 (Homo sapiens, UniProt Q99607 1-663); settings: protein: recombinant; tags: N-terminal GST; dsDNA, one strand shown
# Outline: as §1
# ELK4 = target: T9, ELK4 (Homo sapiens, UniProt P28324-2 1-405); settings: protein: recombinant; tags: N-terminal GST; dsDNA, one strand shown
# T9 sequence: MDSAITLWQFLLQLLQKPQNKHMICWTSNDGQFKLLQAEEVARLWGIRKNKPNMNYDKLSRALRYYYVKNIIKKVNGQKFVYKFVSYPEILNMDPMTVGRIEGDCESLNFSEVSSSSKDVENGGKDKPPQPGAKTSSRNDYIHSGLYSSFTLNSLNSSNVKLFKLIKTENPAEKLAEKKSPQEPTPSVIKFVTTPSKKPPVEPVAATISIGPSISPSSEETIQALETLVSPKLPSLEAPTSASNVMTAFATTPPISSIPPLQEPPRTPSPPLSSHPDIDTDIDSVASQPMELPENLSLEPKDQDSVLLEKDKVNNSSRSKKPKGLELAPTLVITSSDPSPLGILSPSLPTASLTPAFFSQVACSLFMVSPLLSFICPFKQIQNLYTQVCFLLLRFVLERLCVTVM
# Outline: as §1
# ETV2 = target: T10, ETV2 (Homo sapiens, UniProt O00321 1-342); settings: protein: recombinant; tags: N-terminal GST; dsDNA, one strand shown
# T10 sequence: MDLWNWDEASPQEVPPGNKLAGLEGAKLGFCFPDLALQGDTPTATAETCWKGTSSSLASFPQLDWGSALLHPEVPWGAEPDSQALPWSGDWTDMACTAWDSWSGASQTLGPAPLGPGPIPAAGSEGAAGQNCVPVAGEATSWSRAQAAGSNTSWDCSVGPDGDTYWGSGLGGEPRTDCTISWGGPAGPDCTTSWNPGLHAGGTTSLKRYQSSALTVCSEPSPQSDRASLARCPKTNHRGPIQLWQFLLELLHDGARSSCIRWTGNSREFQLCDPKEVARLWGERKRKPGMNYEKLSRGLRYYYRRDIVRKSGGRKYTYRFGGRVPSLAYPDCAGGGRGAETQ
# Outline: as §1
# ELF3 = target: T11, ELF3 (Homo sapiens, UniProt P78545 1-371); settings: protein: recombinant; tags: N-terminal GST; dsDNA, one strand shown
# T11 sequence: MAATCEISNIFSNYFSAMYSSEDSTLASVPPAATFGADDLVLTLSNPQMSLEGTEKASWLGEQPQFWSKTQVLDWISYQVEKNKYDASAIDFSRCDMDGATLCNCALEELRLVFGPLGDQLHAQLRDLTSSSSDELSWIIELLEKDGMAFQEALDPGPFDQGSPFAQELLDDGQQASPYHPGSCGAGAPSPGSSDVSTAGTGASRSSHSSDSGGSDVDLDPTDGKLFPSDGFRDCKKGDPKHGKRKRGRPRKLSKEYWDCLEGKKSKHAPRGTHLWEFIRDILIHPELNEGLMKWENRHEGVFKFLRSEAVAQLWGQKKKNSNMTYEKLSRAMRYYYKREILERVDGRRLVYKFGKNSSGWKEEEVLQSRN
# Outline: as §1
# ETV1 = ETV1 (Homo sapiens, UniProt P50549 1-477); settings: protein: recombinant; tags: N-terminal GST; dsDNA, one strand shown
# Outline: as §1
# ETV5, sequence (P41161 whole entry): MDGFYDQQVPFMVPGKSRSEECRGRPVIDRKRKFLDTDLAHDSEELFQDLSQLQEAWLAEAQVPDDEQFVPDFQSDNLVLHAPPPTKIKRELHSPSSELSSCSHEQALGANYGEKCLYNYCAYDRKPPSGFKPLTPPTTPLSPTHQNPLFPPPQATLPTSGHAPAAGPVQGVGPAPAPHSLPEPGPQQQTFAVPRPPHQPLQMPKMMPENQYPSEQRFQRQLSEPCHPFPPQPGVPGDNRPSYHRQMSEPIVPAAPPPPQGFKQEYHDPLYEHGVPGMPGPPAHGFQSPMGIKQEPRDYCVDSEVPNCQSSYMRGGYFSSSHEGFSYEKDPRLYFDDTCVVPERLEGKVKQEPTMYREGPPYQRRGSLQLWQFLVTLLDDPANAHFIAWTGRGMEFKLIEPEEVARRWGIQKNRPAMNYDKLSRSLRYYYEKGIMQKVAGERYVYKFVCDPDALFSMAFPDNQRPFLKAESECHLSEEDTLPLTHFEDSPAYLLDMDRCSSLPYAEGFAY
# SPIB, sequence (Q01892 whole entry): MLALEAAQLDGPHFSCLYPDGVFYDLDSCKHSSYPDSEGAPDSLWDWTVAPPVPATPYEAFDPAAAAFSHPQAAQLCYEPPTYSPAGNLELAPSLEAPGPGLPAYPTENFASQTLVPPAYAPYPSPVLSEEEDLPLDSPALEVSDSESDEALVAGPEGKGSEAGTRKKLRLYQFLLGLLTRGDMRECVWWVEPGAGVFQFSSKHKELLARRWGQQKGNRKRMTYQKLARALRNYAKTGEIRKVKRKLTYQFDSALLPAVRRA
# HSF1, sequence (Q00613 whole entry): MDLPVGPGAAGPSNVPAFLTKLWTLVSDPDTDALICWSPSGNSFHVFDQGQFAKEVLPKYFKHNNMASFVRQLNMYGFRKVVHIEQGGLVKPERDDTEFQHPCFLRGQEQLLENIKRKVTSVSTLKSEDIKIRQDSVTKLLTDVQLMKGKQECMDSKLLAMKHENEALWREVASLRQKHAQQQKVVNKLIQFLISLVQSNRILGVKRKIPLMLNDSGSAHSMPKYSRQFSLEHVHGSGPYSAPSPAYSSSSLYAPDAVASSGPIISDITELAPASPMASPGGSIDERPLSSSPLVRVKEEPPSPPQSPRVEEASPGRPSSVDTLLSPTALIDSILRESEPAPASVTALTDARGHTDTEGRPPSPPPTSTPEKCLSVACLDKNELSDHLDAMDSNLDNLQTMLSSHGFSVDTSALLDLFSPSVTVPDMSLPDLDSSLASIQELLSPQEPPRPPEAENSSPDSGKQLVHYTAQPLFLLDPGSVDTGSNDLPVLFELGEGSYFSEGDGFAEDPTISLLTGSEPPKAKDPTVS
# ELF4, sequence (Q99607 whole entry): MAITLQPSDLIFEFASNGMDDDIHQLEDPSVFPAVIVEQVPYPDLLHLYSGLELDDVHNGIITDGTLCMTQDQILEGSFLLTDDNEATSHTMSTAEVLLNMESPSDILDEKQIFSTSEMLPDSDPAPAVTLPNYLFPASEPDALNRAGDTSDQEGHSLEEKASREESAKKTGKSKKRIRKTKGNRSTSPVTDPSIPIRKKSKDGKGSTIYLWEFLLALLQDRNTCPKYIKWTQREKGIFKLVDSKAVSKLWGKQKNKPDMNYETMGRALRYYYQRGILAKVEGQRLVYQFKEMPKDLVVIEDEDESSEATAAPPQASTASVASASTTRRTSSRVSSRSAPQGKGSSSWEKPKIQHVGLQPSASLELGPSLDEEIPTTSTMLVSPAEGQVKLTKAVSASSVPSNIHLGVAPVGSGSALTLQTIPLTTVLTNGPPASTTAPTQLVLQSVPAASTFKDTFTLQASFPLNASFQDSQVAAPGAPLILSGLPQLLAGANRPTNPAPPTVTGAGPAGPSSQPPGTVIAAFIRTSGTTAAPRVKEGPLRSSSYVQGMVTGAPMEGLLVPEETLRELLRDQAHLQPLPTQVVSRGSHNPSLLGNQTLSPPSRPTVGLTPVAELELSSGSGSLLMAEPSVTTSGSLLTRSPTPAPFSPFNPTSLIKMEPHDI
# ETV1, sequence (P50549 whole entry): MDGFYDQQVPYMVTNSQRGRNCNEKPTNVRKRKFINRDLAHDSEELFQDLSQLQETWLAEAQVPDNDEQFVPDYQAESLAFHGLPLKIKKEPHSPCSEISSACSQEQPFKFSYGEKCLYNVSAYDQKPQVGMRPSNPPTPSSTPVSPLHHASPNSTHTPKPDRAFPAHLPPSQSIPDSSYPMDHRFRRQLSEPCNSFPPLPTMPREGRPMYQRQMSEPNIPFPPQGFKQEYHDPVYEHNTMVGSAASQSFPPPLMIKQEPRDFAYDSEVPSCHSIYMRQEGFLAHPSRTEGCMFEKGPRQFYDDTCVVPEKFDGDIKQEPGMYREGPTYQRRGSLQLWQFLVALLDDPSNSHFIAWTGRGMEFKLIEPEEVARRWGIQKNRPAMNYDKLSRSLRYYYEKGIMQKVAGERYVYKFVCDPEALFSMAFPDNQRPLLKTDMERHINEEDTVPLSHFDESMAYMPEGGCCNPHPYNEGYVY
# ELF1, sequence (P32519 whole entry): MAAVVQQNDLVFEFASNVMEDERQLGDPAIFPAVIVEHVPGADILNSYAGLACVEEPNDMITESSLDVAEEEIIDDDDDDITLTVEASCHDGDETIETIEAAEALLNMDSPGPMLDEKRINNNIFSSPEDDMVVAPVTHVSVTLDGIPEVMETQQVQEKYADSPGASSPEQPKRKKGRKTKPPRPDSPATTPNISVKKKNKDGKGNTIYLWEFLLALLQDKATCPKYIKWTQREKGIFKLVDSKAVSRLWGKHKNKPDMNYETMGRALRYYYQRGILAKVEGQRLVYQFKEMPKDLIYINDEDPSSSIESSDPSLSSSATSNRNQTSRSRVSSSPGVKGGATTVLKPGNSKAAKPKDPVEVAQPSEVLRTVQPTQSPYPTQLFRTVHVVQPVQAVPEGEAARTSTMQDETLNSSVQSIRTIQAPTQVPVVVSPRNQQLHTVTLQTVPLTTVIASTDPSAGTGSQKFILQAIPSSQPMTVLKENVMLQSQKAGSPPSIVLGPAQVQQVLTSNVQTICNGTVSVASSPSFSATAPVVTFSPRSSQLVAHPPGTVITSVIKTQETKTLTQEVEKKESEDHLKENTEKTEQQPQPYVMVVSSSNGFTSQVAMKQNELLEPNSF
sequence,measurement,setting,value
TGGTAC,binding signal,FLI1,"1.18 fold enrichment (6-mer frequency, TF over GST control)"
same,binding signal,ELK1,"1.23 fold enrichment (6-mer frequency, TF over GST control)"
same,binding signal,GABPA,"1.13 fold enrichment (6-mer frequency, TF over GST control)"
same,binding signal,ERG,"1.15 fold enrichment (6-mer frequency, TF over GST control)"
same,binding signal,ELF1,"1.17 fold enrichment (6-mer frequency, TF over GST control)"
same,binding signal,EHF,"1.13 fold enrichment (6-mer frequency, TF over GST control)"
same,binding signal,SPI1,"1.12 fold enrichment (6-mer frequency, TF over GST control)"
same,binding signal,SPIB,"1.27 fold enrichment (6-mer frequency, TF over GST control)"
same,binding signal,ELK3,"1.07 fold enrichment (6-mer frequency, TF over GST control)"
same,binding signal,FEV,"1.07 fold enrichment (6-mer frequency, TF over GST control)"
same,binding signal,ETV5,"1.2 fold enrichment (6-mer frequency, TF over GST control)"
same,binding signal,HSF1,"1.04 fold enrichment (6-mer frequency, TF over GST control)"
same,binding signal,SPIC,"1.14 fold enrichment (6-mer frequency, TF over GST control)"
same,binding signal,ELF4,"1.08 fold enrichment (6-mer frequency, TF over GST control)"
same,binding signal,ELK4,"1.11 fold enrichment (6-mer frequency, TF over GST control)"
same,binding signal,ETV2,"1.15 fold enrichment (6-mer frequency, TF over GST control)"
same,binding signal,ELF3,"1.07 fold enrichment (6-mer frequency, TF over GST control)"
same,binding signal,ETV1,"1.19 fold enrichment (6-mer frequency, TF over GST control)"
